# Results filed as inconclusive are left out. A call without a number means that no potency is given here. Calls of active or inactive are those of the source. Calls follow the shape of the dose curve; as a rule, active = well fitted curve in the direction sought with a large enough effect; inconclusive = small, poorly fitted or top-dose-only effect, or another doubt; inactive = no such curve, though single readings can be large; an effect the other way counts as inactive or inconclusive.
# Tests used:
# [1] = target: Calcium and integrin-binding protein 1 (Homo sapiens) (UniProt Q99828); assay: Primary qHTS for Identification of Calcium Integrin Binding Protein 1 (CIB1) Competitor (AID 1508620);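 also: GST tagged CIB1 binding a fluorescein labelled alphaIIb integrin peptide tracer; top concentration of the series differs between compounds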
# Chain of Calcium and integrin-binding protein 1 (Homo sapiens) (Q99828 whole entry, looked up): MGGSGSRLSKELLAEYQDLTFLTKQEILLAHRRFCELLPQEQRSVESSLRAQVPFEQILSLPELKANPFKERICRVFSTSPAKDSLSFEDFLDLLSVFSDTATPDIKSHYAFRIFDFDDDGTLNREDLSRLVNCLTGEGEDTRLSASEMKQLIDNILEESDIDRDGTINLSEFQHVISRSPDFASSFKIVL
# Procedure, shortened: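 Fluorescence polarization competition: CIB1-GST (1 uM final) preincubated with compound 15 min at room temperature, then FITC-labeled alphaIIb peptide (100 nM final) added for another 15 min. Polarization read at Ex 480/Em 540.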
# [2] = Primary qHTS for inhibitors of nuclear receptor binding SET domain protein 2 (NSD2) in an isogenic RCH-ACV NSD2 p.E1099K mutant (9B) (AID 1645876); also: nearly all actives have a fitted effect of over 70% in size; also: potency is read from the fitted curve at half-maximal effect
# [3] = Primary qHTS for inhibitors of nuclear receptor binding SET domain protein 2 (NSD2) in an RCH-ACV wild type WT cells (2C) (AID 1645877); also: nearly all actives have a fitted effect of over 70% in size; also: potency is read from the fitted curve at half-maximal effect
Structure (SMILES),Potency [1],Potency [2],Potency [3],"activity change, negative = viability loss [2]","activity change, negative = cell killing [3]"
CC1(O)CC(O)C2C(C(=O)O)=COC(OC3OC(CO)C(O)C(O)C3OC(=O)/C=C/c3ccc(O)cc3)C21 (centres undefined),inactive,inactive,inactive,–,–
C[C@@H]1CC[C@]2(C(=O)O)CC[C@]3(C)C(=CCC4[C@@]5(C)C[C@@H](O)[C@@H](O)C(C)(C)C5CC[C@]43C)C2[C@]1(C)O (some centres undefined),inactive,inactive,inactive,–,–
COc1cccc(C)c1C(=O)O[C@@H]1C[C@H](O[C@H]2[C@H](O)C[C@H](O[C@@H]3CCC[C@H]4[C@H]3C=C[C@@H]3CCCC/C=C/[C@H]5C=C(C(=O)O)[C@@H](C)C[C@@]56OC(=O)C(=C6O)OC(=O)[C@@]34C)O[C@@H]2C)O[C@H](C)[C@H]1O,inactive,–,–,-5.35% [at 9.23 µM] (inactive),-1.86% [at 9.23 µM] (inactive)
C=C1CCC2(OC1)OC1CC3C4CC=C5CC(O)CC(O[C@@H]6OC[C@H](OC(=O)C(O)C(C)CC)[C@H](O)[C@H]6O[C@@H]6O[C@@H](C)[C@H](O)[C@@H](O)[C@H]6O)C5(C)C4CCC3(C)C1C2C (some centres undefined),inactive,–,–,-3.21% [at 9.23 µM] (inactive),-9.66% [at 9.23 µM] (inactive)
C[C@@H]1O[C@@H](O[C@H]2[C@H](O[C@H]3[C@H](O[C@H]4CC[C@@]5(C)C(CC[C@]6(C)C5CC=C5[C@@H]7CC(C)(C)C[C@@H](O)[C@]7(C)CC[C@]56C)[C@@]4(C)CO)O[C@H](C(=O)O)[C@@H](O)[C@@H]3O)O[C@H](C(=O)O)[C@H](O)[C@@H]2O)[C@H](O)[C@H](O)[C@H]1O (some centres undefined),inactive,–,–,4.66% [at 9.23 µM] (inactive),2.89% [at 9.23 µM] (inactive)
CC(C)=CCc1cc(O[C@@H]2O[C@H](CO[C@@H]3OC[C@](O)(CO)[C@H]3O)[C@@H](O)[C@H](O)[C@H]2O)ccc1O,inactive,inactive,inactive,–,–
CCC1=C(C)C(=O)C(C)CC12C(=O)CCC2C(=O)O (centres undefined),inactive,inactive,inactive,–,–
COc1cc(C(=O)OC[C@H]2O[C@@H](OC(C)(C)C(=O)O)[C@H](O)[C@@H](O)[C@@H]2O)cc(OC)c1O,inactive,inactive,inactive,–,–
CC(=O)C1CCC(=O)N1Cc1ccccc1 (centres undefined),inactive,inactive,inactive,–,–
CC1CCC2(C(=O)O)CCC3(C)C(=CCC4C5(C)CCC(O)C(C)(C(=O)O)C5CCC43C)C2C1(C)O (centres undefined),inactive,inactive,inactive,–,–
COC(=O)C1=CO[C@@H](O[C@@H]2O[C@H](CO)[C@@H](O)[C@H](O)[C@H]2O)[C@@H]2[C@@H](C(=O)O)CC[C@H]12,inactive,inactive,inactive,–,–
COc1ccnc2[nH]cc(C(=O)C(=O)N3CCN(C(=O)c4ccccc4)CC3C)c12 (centres undefined),inactive,inactive,inactive,–,–
C[C@@H]1C(=O)O[C@H](C)[C@H]1C[C@@H](O)[C@](C)(O)[C@H]1CC[C@@]2(O)C3=CC(=O)[C@@H]4C[C@@H](O)[C@@H](O)C[C@]4(C)C3CC[C@]12C (some centres undefined),inactive,inactive,inactive,–,–
CC1(C)CCC[C@@]2(C)[C@H]1[C@H](O)C=C(CO)[C@]2(O)CO,inactive,inactive,inactive,–,–
COC1CC(O[C@H]2CC[C@@]3(C)C(=CC[C@]4(O)C3[C@H](O)[C@@H](O)[C@]3(C)[C@@H]([C@H](C)O)CC[C@@]34O)C2)OC(C)C1OC1CC(OC)C(OC2CC(OC)C(OC3OC(C)C(OC4OC(CO)C(O)C(O)C4O)C(OC)C3O)C(C)O2)C(C)O1 (some centres undefined),inactive,–,–,1.87% [at 9.23 µM] (inactive),-2.18% [at 9.23 µM] (inactive)
O=c1[nH]ccc2nc(-c3ccc(CN4CCC(c5nc(-c6ccccn6)n[nH]5)CC4)cc3)c(-c3ccccc3)cc12,inactive,32.5 nM (active),81.7 nM (active),–,–
CC(=O)O[C@@H]1C(O)C[C@@]2(C)C(CC[C@@H](C)C23Cc2c(O)cc4c(c2O3)CNC4=O)C1(C)C (some centres undefined),inactive,inactive,inactive,–,–
COC(=O)c1c(CC=C(C)C)c(OC2OC(CO)C(O)C(O)C2O)c2ccccc2c1OC1OC(CO)C(O)C(O)C1O (centres undefined),inactive,inactive,inactive,–,–
O=C(OCC1=C[C@@H](O)[C@@H]2C=CO[C@@H](O[C@@H]3O[C@H](CO)[C@@H](O)[C@H](O)[C@H]3O)[C@H]12)c1ccc(O)cc1,inactive,inactive,inactive,–,–
CC1(C(=O)O)CCCC2(C)C3CC4C5CC3(CCC12)CC45C (centres undefined),inactive,inactive,inactive,–,–
C=C1CC23CC1CCC2C12OC(=O)C(C)(C(O)C(O)C1O)C2C3C(=O)O (centres undefined),inactive,inactive,inactive,–,–
CCC(C)/C=C(C)/C=C/C1=CC2=C(Cl)C(=O)C(C)(OC(C)=O)C(=O)C2=CN1C(CCC(=O)O)C(=O)O (centres undefined),inactive,inactive,inactive,–,–
CSCC1OC(n2cnc3c(=O)[nH]cnc32)C(O)C1O (centres undefined),inactive,inactive,inactive,–,–
C/C(=C\C(=O)C[C@@]12C(=O)O[C@]3(C)CC[C@H]1C[C@H]23)C(N)=O,inactive,inactive,inactive,–,–
O=C(O)c1cc(O[C@@H]2O[C@H](CO)[C@@H](O)[C@H](O)[C@H]2O)ccc1O,inactive,inactive,inactive,–,–
CC1(C)CCCC2(C)c3c4c(c(=O)oc(=O)c3=CCC12)=CCC1C(C)(C)CCCC41C (centres undefined),inactive,inactive,inactive,–,–
CC1=C2CC(=O)C(C)CC/C=C(\C)CC2OC1=O (centres undefined),inactive,inactive,inactive,–,–

Structure (SMILES),Potency [1],Potency [2],Potency [3],"activity change, negative = viability loss [2]","activity change, negative = cell killing [3]"
Cc1cc(CO)c(O)c(C(=O)CC2CC(=O)NC(=O)C2)c1,inactive,inactive,inactive,–,–
Cc1ccc(C)c(S(=O)(=O)n2cnc3ccccc32)c1,inactive,inactive,inactive,–,–
CN(C)CCC[C@]1(c2ccc(F)cc2)OCc2cc(C#N)ccc21,inactive,inactive,inactive,–,–
COC(=O)C1=CO[C@@H](O[C@@H]2O[C@H](CO)[C@@H](O)[C@H](O)[C@H]2O)[C@@H]2[C@@H](CO)[C@@H](O)C(O)[C@H]12 (some centres undefined),inactive,inactive,inactive,–,–
C=CCc1ccc(O[C@@H]2O[C@H](CO)[C@@H](O)[C@H](O)[C@H]2O)c(O[C@@H]2O[C@H](CO)[C@@H](O)[C@H](O)[C@H]2O)c1,inactive,inactive,inactive,–,–
CC(=O)OC[C@]12[C@@H](OC(=O)c3ccoc3)C[C@@H]3[C@@H](OC(C)=O)[C@]1(OC3(C)C)[C@@](C)(O)C[C@H](OC(=O)c1ccoc1)[C@@H]2OC(=O)c1ccoc1,inactive,inactive,inactive,–,–
C=C(COC(=O)CC(C)C)C1Cc2cc(C(C)=O)ccc2O1 (centres undefined),inactive,inactive,inactive,–,–
COc1cc(/C=C/C(=O)O[C@@H]2O[C@H](CO)[C@@H](O)[C@H](O)[C@H]2O)ccc1O,inactive,inactive,inactive,–,–
CC1(C)CC[C@]2(C(=O)O[C@@H]3O[C@H](CO)[C@@H](O)[C@H](O)[C@H]3O)CC[C@]3(C)C(=CCC4[C@@]5(C)C[C@@H](O)[C@H](O)[C@@](C)(CO)C5[C@H](O)C[C@]43C)C2[C@@H]1O (some centres undefined),inactive,inactive,inactive,–,–
COc1cc(C2Oc3c(OC)cc(/C=C/C(=O)OC4CC(O)(C(=O)O)CC(O)C4O)cc3C2CO)ccc1O (centres undefined),inactive,inactive,inactive,–,–
CO[C@@H]1[C@]2(O)C(=O)N3/C=C\C(C)(C)c4[nH]c5ccccc5c4/C=C\3C(=O)N2[C@]23[C@H](CO)C(C)(C)N2c2ccccc2[C@]13O,inactive,inactive,inactive,–,–
C=C1CCC2C(C)(C)CCC[C@]2(C)[C@H]1CC/C(C)=C/C(=O)O (some centres undefined),inactive,inactive,inactive,–,–
CC(O)C1CCC2C3CCC4CC(OC5OC(C(=O)O)C(O)C(O)C5O)CCC4(C)C3CCC12C (centres undefined),inactive,inactive,inactive,–,–
COc1cc2c(c(O)c1OC/C=C(\C)CC/C=C(/C)CCC=C(C)C)CN(C(CCC(=O)O)C(=O)O)C2=O (centres undefined),inactive,inactive,inactive,–,–
COc1cc(CCCO)ccc1O[C@@H]1O[C@H](CO)[C@@H](O)[C@H](O)[C@H]1O,inactive,inactive,inactive,–,–
CC(C)CC(c1c(O)c(C=O)c(O)c(C=O)c1O)C1CCC(C)(O)C2CC(C(C)(C)O)CCC12C (centres undefined),inactive,inactive,inactive,–,–
COc1c(O)cc2c(c1O)C(=O)O[C@H](C)[C@H]2O,inactive,inactive,inactive,–,–
CC1(C)CC[C@]2(C(=O)O)CC[C@]3(C)C(=CCC4[C@@]5(C)C[C@@H](O)[C@H](O)[C@@](C)(CO)C5CC[C@]43C)C2C1 (some centres undefined),inactive,inactive,inactive,–,–
COc1cc(CO)ccc1O[C@@H]1O[C@H](CO)[C@@H](O)[C@H](O)[C@H]1O,inactive,inactive,inactive,–,–
COc1cc(O)cc(C)c1C(=O)OC1C(CO)OC(n2ccc(=O)[nH]c2=O)C1OC(C)=O (centres undefined),inactive,inactive,inactive,–,–
CC1=C[C@@H]2[C@H]3[C@@H]4O[C@@](C)(CC[C@H]4O)[C@H]3CC(=O)[C@]23C(=O)N[C@@H](CC(C)C)[C@@H]3[C@@H]1C,inactive,inactive,inactive,–,–
O=S(=O)(O)c1ccc(Nc2ncnc3c2ncn3[C@@H]2O[C@H](CO)[C@@H](O)[C@H]2O)cc1,inactive,inactive,inactive,–,–
Cc1cc(O[C@@H]2O[C@H](COC(=O)CC(=O)O)[C@@H](O)[C@H](O)[C@H]2O)c(C(C)C)cc1O,inactive,inactive,inactive,–,–
O=C(OC[C@H]1O[C@@H](Oc2ccccc2COC(=O)C2(O)C=CCCC2O)[C@H](O)[C@@H](O)[C@@H]1O)c1ccccc1 (some centres undefined),inactive,inactive,inactive,–,–
CC12CC(O)C(O)C=C1c1cc(O)cc(O)c1C(=O)O2 (centres undefined),inactive,inactive,inactive,–,–
CCN1CCN(C(=O)N[C@@H](C(=O)N[C@@H]2C(=O)N3[C@@H]2SC(C)(C)[C@@H]3C(=O)O)c2ccccc2)C(=O)C1=O,inactive,inactive,inactive,–,–

# Source: PubChem BioAssay (NCATS)
